Hits are enriched below; roughly 19% of the tested compounds scored in any of these assays.
TDP1 cell CPT: growth inhibition of DT40 Tdp1-/-;hTDP1 cells with camptothecin (screen for TDP1 inhibitors); chicken DT40 Tdp1-/-;hTDP1 cells + 20 nM CPT, ATP luminescence, 48 h; Potency, µM (titrated, usually from 46.2 µM), for inactives: at the highest dose activity change, negative = growth inhibition, hits mostly inhibitors; actives 12% (n = 420,000); note: potency is the fitted concentration of half-maximal effect; % is set by controls: 0 for no effect and ±100 for the full control effect; nearly all actives have a fitted effect of over 55% in size
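Chicken DT40 Tdp1-/- cells stably complemented with human TDP1 were seeded at 400 cells/well in medium containing 20 nM camptothecin, exposed to pin-transferred compounds, and grown at 37 °C for at least 48 hr. Viability was read as ATP luminescence.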
Chronic BCR inh: chronic active BCR signaling inhibition | ABC-DLBCL IkBa-CBG/CBR reporter, luminescence ratio, 4 h | Potency, µM (series often up to 46.1 µM), for the others: at the top dose activity change, negative = inhibition, hits mostly inhibitors | actives 0.05% (n = 340,000); active = well fitted inhibition curve with a large enough effect in the signal ratio, with a control signal flat, not every such curve was filed as active; inconclusive = small, poorly fitted or top-dose-only effect, or effect the other way, or a change in a side signal; the % refers to the signal ratio;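 note: potency is the fitted concentration of half-maximal effect; plate controls were basal doxycycline-induced cells for no effect and cells given 10 µM MG132 for full effect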
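TMD8 human ABC-DLBCL cells with doxycycline-inducible IκBα–green luciferase fusion and unfused red luciferase, in 0.5% FBS medium; compounds up to 46 uM, 4 h at 37C. Green/red luminescence ratio, filter-overlap corrected, fitted to concentration-response curves.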
SW480 rereplic: induces DNA re-replication in SW480 colon adenocarcinoma cells | SW480 DNA re-replication, Hoechst DNA content imaging, 48 h | actives 1.8% (n = 340,000) | Potency, µM (top dose mostly 46.1 µM), inactives show at the top dose re-replication activation, most hits filed as activators | AID 624297; note: potency is the fitted concentration of half-maximal effect; % of control where 0% means no effect; nearly all actives have a fitted effect of over 55% in size
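Readout is total intensity of Hoechst-stained nuclei, excited at 405 nm and collected at 500-530 nm. Compound treatment lasted 48 hr at 37 C in 5% CO2 before staining.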
TDP1 cell noCPT: qHTS for Inhibitors of human tyrosyl-DNA phosphodiesterase 1 (TDP1): qHTS in cells in absence of CPT | Potency, µM (series often up to 46.2 µM), inactives show at the top dose activity change, negative = growth inhibition, usual class: inhibitors | actives 15% (n = 420,000) | DT40 Tdp1-/- hTDP1 cells, no CPT, ATP luminescence, 48 h; note: potency is the fitted concentration of half-maximal effect; % is set by controls: 0 for no effect and ±100 for the full control effect; nearly all actives have a fitted effect of over 55% in size
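Luminescent ATP content (CellTiter-Glo) served as the growth readout. Knockout chicken DT40 cells expressing human TDP1 were exposed to compounds without camptothecin for a minimum 48 hr at 37 °C.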
IL1B secr inh: inflammasome signaling inhibition, IL-1 beta readout; THP-1 LPS/ATP IL-1B secretion, AlphaLISA, 16 h; active compounds read low; activity change, % at 57.5 µM; actives 4.7% (n = 360,000); in the data active = activity change below about -50%; inconclusive = mostly about -30% to -49%; note: % is set by controls: 0 for no effect and ±100 for the full control effect
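Secreted IL-1B measured by AlphaLISA bead assay after 16 h compound exposure of THP-1 cells; compounds (final up to 57.5 uM) added 1 h before LPS (250 ng/mL) and ATP (1.25 mM) stimulation; lower signal means less secretion.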
MCF10A rereplic: DNA re-replication induction in MCF 10a cells; MCF 10A DNA re-replication, Hoechst nuclear intensity, 48 h; Potency, µM (highest dose often 46.1 µM), without a hit: top-dose activity, positive = re-replication, actives largely listed as activators; actives 2.9% (n = 350,000); AID 624296; note: potency is the fitted concentration of half-maximal effect; % of control where 0% means no effect; nearly all actives have a fitted effect of over 50% in size
Starred values were filed as active, the others as inactive; [ ] = another dose, or the depositor's remark. Unless noted, calls come from the whole dose curve; as a rule, active = well fitted curve in the direction sought with a large enough effect; inconclusive = small, poorly fitted or top-dose-only effect, or another doubt; inactive = no such curve, though single readings can be large; an effect the other way counts as inactive or inconclusive.

Screening Cn1c(=O)c2c(nc(N3CCc4ccccc4C3)n2Cc2ccccc2F)n(C)c1=O returned TDP1 cell CPT 13µM*, Chronic BCR inh -29%, SW480 rereplic 0%[9.22 µM], TDP1 cell noCPT 16µM*, IL1B secr inh 5 and MCF10A rereplic -10%.
Screening CSc1nc(C)cc(C)c1S(=O)(=O)c1ccccc1C returned TDP1 cell CPT inconclusive, Chronic BCR inh 9%, SW480 rereplic 3%, TDP1 cell noCPT inconclusive, IL1B secr inh -4 and MCF10A rereplic 24%.
For NS(=O)(=O)c1ccc(NC(=O)COC(=O)COc2ccccc2)cc1 the results were TDP1 cell CPT -8%, Chronic BCR inh -2%, SW480 rereplic -3%, TDP1 cell noCPT -11%, IL1B secr inh 10 and MCF10A rereplic -4%.
O=C(CN1C(=O)CCC1=O)Nc1nc(-c2ccc3ccccc3c2)cs1 was read as TDP1 cell CPT 3%, Chronic BCR inh 0%, SW480 rereplic -38%, TDP1 cell noCPT 4%, IL1B secr inh -26 and MCF10A rereplic 1.5µM*.
CC(C)NC(=O)N(O)C1N(Cc2ccc3c(c2)OCO3)C(=S)SC1(C)C (centres undefined) was read as TDP1 cell CPT inconclusive, Chronic BCR inh -2%, SW480 rereplic -1%, TDP1 cell noCPT 15µM*, IL1B secr inh 4 and MCF10A rereplic 1%.
`CCCCN(C)S(=O)(=O)c1cc(-c2nnc3c4ccccc4c(C)nn23)ccc1C` gave TDP1 cell CPT 3.7µM*, Chronic BCR inh 9% and TDP1 cell noCPT 7.3µM*.
For Cc1cccc2c1-c1sc(C(=O)N(C)c3cccc(C(F)(F)F)c3)cc1CO2 the results were TDP1 cell CPT inconclusive and TDP1 cell noCPT 23µM*.
Screening O=C(c1ccc2c(c1)OCO2)C1CCCN(Cc2cccn2-c2cccnc2)C1 (centres undefined) returned TDP1 cell CPT 23µM*, Chronic BCR inh -1%, SW480 rereplic -2%, TDP1 cell noCPT 15µM*, IL1B secr inh inconclusive and MCF10A rereplic 5%.
`Cc1ccc(C2/C=C\CC(NC(=O)OCC3c4ccccc4-c4ccccc43)CC(=O)N2Cc2ccccc2)cc1` (centres undefined) gave TDP1 cell CPT inconclusive, Chronic BCR inh -5%, SW480 rereplic 0%, TDP1 cell noCPT 16µM*, IL1B secr inh inconclusive and MCF10A rereplic -6%.
`O=C1c2ccccc2C(=O)N1Cc1ccco1` gave TDP1 cell CPT 8%, Chronic BCR inh 10%, SW480 rereplic -2%, TDP1 cell noCPT 17%, IL1B secr inh 4 and MCF10A rereplic inconclusive.
Screening CCCCN1CN(Cc2ccccc2)CNC1=S returned TDP1 cell CPT 18µM*, Chronic BCR inh -10%, SW480 rereplic -7%, TDP1 cell noCPT inconclusive, IL1B secr inh 22 and MCF10A rereplic -2%.
OC[C@H]1O[C@@H](c2nc3ccc(-c4nc(-c5ccc(Br)cc5)no4)cc3[nH]2)C[C@@H]1O was read as TDP1 cell CPT 16µM*, TDP1 cell noCPT 16µM* and IL1B secr inh 34.
Screening Cc1ccccc1NS(=O)(=O)c1cccc(-c2nnc(-c3ccccc3)o2)c1 returned TDP1 cell CPT -48%, Chronic BCR inh 2%, SW480 rereplic -18%, TDP1 cell noCPT -39%, IL1B secr inh 3 and MCF10A rereplic 14%.
Screening CCc1nn2c(=O)cc(COC(=O)c3cccc(NC(=O)c4cccs4)c3)nc2s1 returned TDP1 cell CPT inconclusive and TDP1 cell noCPT 15µM*.
`CCn1c(C(=O)Nc2ccccc2C(=O)OC)cc2sc(Cl)cc21` gave TDP1 cell CPT 0% and TDP1 cell noCPT -16%.
For CSc1ccc(CC(=O)N2CCC(n3nccc3NC(=O)C3CC3)CC2)cc1 the results were TDP1 cell CPT -1%, Chronic BCR inh inconclusive, SW480 rereplic -7%, TDP1 cell noCPT 16%, IL1B secr inh 0 and MCF10A rereplic -3%.
`COC(=O)C1CN(S(=O)(=O)c2cc(OC)ccc2OC)CCS1` (centres undefined) gave TDP1 cell CPT -23%, Chronic BCR inh -1%, SW480 rereplic 3%, TDP1 cell noCPT -6%, IL1B secr inh -10 and MCF10A rereplic 2%.
`Cc1ccc(C)c(Cc2c(C)nc3c(C(=O)N4CCOCC4)cnn3c2C)c1` gave TDP1 cell CPT 16µM*, Chronic BCR inh 1%, SW480 rereplic -3%, TDP1 cell noCPT 22µM*, IL1B secr inh 31 and MCF10A rereplic -2%.
CCn1c(CNC(=O)c2ccc(OC)cc2)nnc1SCC(=O)Nc1ccc(C)cc1 was read as TDP1 cell CPT 3% and TDP1 cell noCPT -10%.
O=C(NCc1ccccc1Cl)C1CCN(S(=O)(=O)Cc2ccccc2)CC1 was read as TDP1 cell CPT -21% and TDP1 cell noCPT -22%.
O=[N+]([O-])c1ccc(C23CC4CC(CC(O)(C4)C2)C3)cc1 was read as Chronic BCR inh 4%.
Screening O=C(c1ccc2c3c(cccc13)CC2)C1CCCN(Cc2cccnc2)C1 (centres undefined) returned TDP1 cell CPT -20%, Chronic BCR inh inconclusive, SW480 rereplic 0%, TDP1 cell noCPT inconclusive, IL1B secr inh -78* and MCF10A rereplic -3%.
Screening C[C@@H]1CN([C@@H](C)CO)C(=O)CCCn2cc(nn2)CO[C@H]1CN(C)S(=O)(=O)c1ccc(Cl)cc1 returned TDP1 cell CPT -9%, TDP1 cell noCPT -25% and IL1B secr inh -13.
Screening COc1ccc2c(c1)c1c(c(=O)n(-c3ccccc3)c(=O)n1CC(=O)NCCC1=CCCCC1)n2C returned TDP1 cell CPT -20% and TDP1 cell noCPT -1%.
Screening COCC(=O)N1CCC2(CC1)CN(C(=O)Nc1cccc(C#N)c1)C2 returned TDP1 cell CPT 13% and TDP1 cell noCPT 5%.
`O=C(Nc1ccc(Cl)cc1)C1=Cc2cc(Cl)ccc2OC1` gave TDP1 cell CPT 18µM*, Chronic BCR inh inconclusive, SW480 rereplic -1%[9.22 µM], TDP1 cell noCPT 26µM*, IL1B secr inh -17 and MCF10A rereplic inconclusive.
`CCOc1ccc(NCC(=O)Nc2ccc(Cl)cc2C)cc1` gave TDP1 cell CPT inconclusive, Chronic BCR inh -15%, SW480 rereplic inconclusive, TDP1 cell noCPT inconclusive, IL1B secr inh -26 and MCF10A rereplic inconclusive.
Screening CCCNC(=S)N1CCC(NC(=O)C2CCCCC2)CC1 returned TDP1 cell CPT 16µM*, Chronic BCR inh -1%, SW480 rereplic 2%, TDP1 cell noCPT inconclusive, IL1B secr inh 11 and MCF10A rereplic 2%.
